Here are results for 24 molecules from PubChem BioAssay AID540352 (National Center for Advancing Translational Sciences (NCATS), 2011).

Each structure is given as a SMILES string. Inconclusive results are not listed. Unmarked numbers belong to inactive results. The source made the active and inactive calls. The call rests on the fitted dose curve; in most records, active means well fitted inhibition curve with a large enough effect; inconclusive means small, poorly fitted or top-dose-only effect; inactive means no such curve, though single readings can be large or run the other way.

The test can be described thus: qHTS for Inhibitos of Bacillus subtilis Sfp phosphopantetheinyl transferase (PPTase): Chemistry Optimization Followup in B. Subtilis 168. The following applies: B. subtilis 168 growth, BacTiter-Glo luminescence, 5 h; series mostly up to 114 µM; activity change, negative = inhibition: at the top concentration. The source says: Phosphopantetheinyl transfer is a process essential to cellular viability and maintenance. Cell-permeable and stable compounds acting as PPTase inhibitors are anticipated to be antimicrobial agents in organisms with complimenting genotypes. […] This experiment evaluated a series of test compounds for antimicrobial activity with B. subtilis 168 (genotype: acpS+ and sfp-), a strain that contains a frameshift mutation in the sfp locus and thus requires a functional AcpS gene product for viability. [Mootz HD, 2001] This strain is expected to be sensitized to cell-permeable AcpS inhibitors, and insensitive to Sfp inhibitors. NIH Chemical Genomics Center [NCGC] NIH Molecular Libraries Probe Centers Network [MLPCN] MLPCN Grant: MH083266-01 Assay Submitter (PI): Michael Burkart, University of California, San Diego
Innoculum preparation. Bacillus subtilis 168 is maintained on lysogeny broth (LB) solidified by the addition of 1.5% w/v agar. Single colonies were used to LB medium (2 mL) and shaken overnight at 30 masculineC. In the morning, this culture (100 ul) was used to seed a fresh LB medium (10 mL) and was shaken at 30 masculineC until the culture OD600 reached 0.5. This culture was diluted 1:100 in fresh LB medium to provide the inoculum below. Bacterial susceptibility. LB medium (2 uL) is dispensed into wells of a sterile white 1536-well plate. Test compounds (23 nL) prepared as serial dilutions in DMSO are added to the plate by pintool transfer. Innoculum (2 uL) is added, the plates are covered with a vented Kalypsys assay lid and incubated at 30 masculineC. After 5 h, Bac-Titer Glo (4 uL; Promega Corp, Madison, WI) is added to the plates. They are incubated 10 minutes at room temperature and then the luminescence detected in a ViewLux multimodal plate reader.
In the case of `Cc1ccnc(NC(=S)N2CCN(c3ccc(Cl)cc3Cl)CC2)c1`, the Potency is 16.7 µM (active). On the same count and under the same terms, as for `OCc1ccnc(NC(=S)N2CCN(c3cccc(C(F)(F)F)c3)CC2)c1`, the figure is 46.9 µM (active). The same measure, in the same setting: as for `COc1ccnc(NC(=S)N2CCN(c3cccc(Cl)c3Cl)CC2)c1`, the figure is 9.37 µM (active). `Cc1cc(C)nc(NC(=S)N2CCN(c3ccc4nncn4c3)CC2)c1`: the “activity change, negative = inhibition” value is -15.5%. Regarding `COc1cccc(NC(=S)N2CCN(c3cc(C(F)(F)F)cc(C(F)(F)F)c3)CC2)n1`, the “activity change, negative = inhibition” value is -7.94%.

With `COC(=O)c1ccnc(NC(=S)N2CCN(c3cccc(C(F)(F)F)c3)CC2)c1`, the Potency was 41.8 µM (active). Turning to `Cc1ccnc(NC(=S)N2CCN(c3cccc(C(F)(F)F)n3)CC2)c1`, the Potency was 16.7 µM (active). As to `Cc1ccnc(NC(=S)N2CCN(c3cccc(N(C)C)c3)CC2)c1`, the Potency was 59.1 µM (active). Turning to `Cc1ccnc(NC(=S)NCCN(C)c2cccc(C(F)(F)F)c2)c1`, the “activity change, negative = inhibition” value was -19.2%. Consider `Cc1ccnc(NC(=S)NC2CN(c3cccc(C(F)(F)F)c3)C2)c1`, for which the Potency was 46.9 µM (active). As to `Cc1cc(C)nc(NC(=S)N2CCN(c3ncccc3C#N)CC2)c1`, the “activity change, negative = inhibition” value is -10.9%. As for `S=C(Nc1cc(Cl)ccn1)N1CCN(c2cc(Cl)cc(Cl)c2)CC1`, the Potency is 13.2 µM (active).

Turning to `Cc1ccnc(NC(=S)N2CCN(c3cccc(C(F)(F)F)c3)C2)c1`, the “activity change, negative = inhibition” value was -10.5%. Consider `Cc1cc(C)nc(NC(=S)N2CCN(c3ccc(Cl)nn3)CC2)c1`, for which the “activity change, negative = inhibition” value was -33.3%. As to `FC(F)(F)c1cc(N2CCN(C(=S)Nc3cc(Cl)ccn3)CC2)cc(C(F)(F)F)c1`, the Potency is 37.3 µM (active). The same measure, in the same setting: in the case of `Cc1ccnc(NC(=S)N2CCN(c3ccc(Br)cc3)CC2)c1` it was 23.5 µM (active). Take `Cc1cc(C)nc(NC(=S)N2CCN(c3ccncc3)CC2)c1`: the “activity change, negative = inhibition” value is -18.6%. On to `Cc1cc(C)nc(NC(=S)N2CCN(c3ccc(C(F)(F)F)cc3[N+](=O)[O-])CC2)c1`, for which the Potency is 41.8 µM (active).

In the case of `COc1cccc(NC(=S)N2CCN(c3cc(Cl)cc(Cl)c3)CC2)n1`, the “activity change, negative = inhibition” value was -1.53%. `Cc1cc(C)nc(Nc2nnc(N3CCN(c4cccc(C(F)(F)F)c4)CC3)s2)c1`: the “activity change, negative = inhibition” value is -13.3%. `Cc1cc(C)nc(NC(=S)N2CCN(c3cc(Cl)c(Cl)cc3Cl)CC2)c1`: the Potency is 21 µM (active). Regarding `Cc1cc(C)nc(NC(=S)N2CCN(c3nsc4ccccc34)CC2)c1`, the Potency is 52.7 µM (active). For the molecule `Cc1ccnc(NC(=S)N2CCN(c3ccc(Cl)c(Cl)c3)CC2)c1`, the Potency was 11.8 µM (active). Consider `CN(C)c1ccc2nc(NC(=S)N3CCN(c4cccc(C(F)(F)F)c4)CC3)sc2c1`, for which the Potency was 5.91 µM (active).
